# From PubChem BioAssay
# FLuc counter: counter-screen for miR-21 project: firefly luciferase inhibitors or activators; P08659; purified FLuc, Km substrates, luminescence inhibition; Potency, µM (doses to about 57.5 µM), for the others: top-dose activity change, negative = inhibition, most hits filed as inhibitors; 360,000 tested, 6.9% active;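 further: plate controls were vehicle for no effect and reference inhibitor for full effect; nearly all actives have a fitted effect of over 55% in size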
# Target sequence (P08659 whole entry, looked up): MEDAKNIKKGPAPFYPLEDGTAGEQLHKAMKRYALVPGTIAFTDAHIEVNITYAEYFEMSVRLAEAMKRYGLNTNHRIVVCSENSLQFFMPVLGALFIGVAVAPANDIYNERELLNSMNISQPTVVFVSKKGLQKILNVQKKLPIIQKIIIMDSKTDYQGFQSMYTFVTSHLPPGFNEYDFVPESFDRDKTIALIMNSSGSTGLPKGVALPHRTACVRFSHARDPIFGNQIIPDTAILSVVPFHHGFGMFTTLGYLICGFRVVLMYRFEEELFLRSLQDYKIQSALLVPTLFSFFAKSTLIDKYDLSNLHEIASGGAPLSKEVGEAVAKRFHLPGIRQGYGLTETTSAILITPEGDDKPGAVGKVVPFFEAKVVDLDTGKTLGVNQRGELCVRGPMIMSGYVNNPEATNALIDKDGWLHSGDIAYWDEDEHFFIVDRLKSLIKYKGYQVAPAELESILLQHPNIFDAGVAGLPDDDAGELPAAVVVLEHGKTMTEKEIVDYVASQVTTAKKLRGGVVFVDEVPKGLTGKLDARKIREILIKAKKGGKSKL
#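 Biochemical qHTS of compounds, final roughly 60 µM downward over six points, against 10 nM purified firefly luciferase using Km concentrations of substrates (10 uM D-luciferin, 10 uM ATP) in Tris acetate pH 7.5 buffer; luminescence output.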
# Luc counter: Kinase-Glo luciferase inhibition (counter-screen); 200,000 tested, 0.28% active; Q27757; Potency, µM (top dose mostly 38.3 µM), for inactives: top-dose activity change, negative = inhibition, most hits filed as inhibitors; Kinase-Glo luciferase, ATP luminescence, 8 min; AID 1379; further: on the % scale 0 is the no-effect control and ±100 the full control effect; nearly all actives have a fitted effect of over 60% in size
#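 Compound is pinned into ATP-containing buffer (10 uM ATP, imidazole pH 7.2, 7 mM MgCl2). Kinase-Glo luciferase reagent is then added. Light output is recorded following an 8-min room-temperature incubation.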
# ELG1 genotoxic: genotoxicity induction in ELG1-luciferase HEK293T cells. HEK293T ELG1-luciferase reporter, luminescence, 16 h. Potency, µM (doses to about 46 µM), for inactives: at the top dose activity change, positive = activation, actives largely listed as activators. 330,000 tested, 1.3% active; further: % of control where 0% means no effect; nearly all actives have a fitted effect of over 60% in size
#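 ELG1-luciferase HEK293T cells, 2,000/well; compound pinned in; 16 hr, 37 °C, 5% CO2; ONE-Glo, 30 min RT; luminescence on CCD imager.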
# SMN2 splice up: SMN2 splice variant enhancement | HEK293 SMN2-luciferase splicing reporter, luminescence, 30-36 h | Potency, µM (series often up to 46.1 µM), for the others: at the highest dose activity change, positive = activation, hits mostly activators | 210,000 tested, 2.8% active | AID 1458; further: % of control where 0% means no effect; nearly all actives have a fitted effect of over 55% in size
#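 HEK293 cells carry an SMN2 […]–luciferase reporter in which exon 7 inclusion puts luciferase in frame. Cells were plated 10-12 h before compound addition, then incubated 30-36 h at 37C. ONE-Glo luminescence was read; sodium butyrate at 4.5 mM final served as control.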
# Rab9 prom act: activators of Rab9 promoter; Potency, µM (doses to about 9.22 µM), inactives show at the highest dose activation, negative = inhibition, most hits filed as activators; 320,000 tested, 2.8% active; AID 485297; Huh7 Rab9 promoter-luciferase reporter, luminescence, 24 h; further: % of control where 0% means no effect; nearly all actives have a fitted effect of over 60% in size
#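 Cells were plated at 1500 per well in reduced-serum medium with 10% FBS and left 2 h. Compound in DMSO was then added for 24 h at 37 °C. Reporter signal was read by luminescence after 10 min with luciferase detection reagent.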
# NPC1 promoter act: NPC1 promoter activation; Huh7 NPC1 promoter luciferase reporter, 24 h; Potency, µM (doses to about 9.22 µM), for inactives: at the top dose activation, actives largely listed as activators; 320,000 tested, 2.4% active; AID 485313; further: % of control where 0% means no effect; nearly all actives have a fitted effect of over 60% in size
#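 Luminescence from an NPC1 promoter-driven luciferase reporter in stably transfected Huh7 cells was measured after 24 h compound treatment at 37 °C, followed by 10 min ambient incubation with luciferase detection reagent.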
# * hit, by the source's call; ? = inconclusive; nt = no result shown; [ ] = another dose, or the depositor's remark. Most compounds without a hit are left out; they make up all but 7.5% or so of the library. The call rests on the fitted dose curve; in most records, active means well fitted curve in the direction sought with a large enough effect; inconclusive means small, poorly fitted or top-dose-only effect, or another doubt; inactive means no such curve, though single readings can be large; an effect the other way counts as inactive or inconclusive. Potency means the concentration at half of the fitted maximal effect.
SMILES,FLuc counter,Luc counter,ELG1 genotoxic,SMN2 splice up,Rab9 prom act,NPC1 promoter act
COc1cc(/C=N/NC(=O)c2ccccc2O)ccc1OC(=O)CC1SC(=O)NC1=O (configuration not stated),16.9µM*,nt,3.2%,nt,1.0%,1.1%
COc1ccccc1-c1ccnc2c(-c3ccc(Br)cc3)c(C)nn12,-2.8%,nt,nt,8.9%,nt,nt
CC(=O)c1cccc(CN(C)CC2CCCN(CCc3ccccc3C)C2)c1 (configuration not stated),7.6%,nt,-4.1%,nt,-4.4%,-3.0%
Cc1cc(C)cc(NC(=O)N2CCN3CCCCC3C2)c1 (configuration not stated),-2.7%,nt,nt,nt,nt,nt
COc1ccc(C(=O)/C=C/c2ccc(C)cc2)c(OC(=O)c2ccc([N+](=O)[O-])cc2)c1,6.75µM*,0.8%,6.1%,4.6%,21.2%,25.5%
C=CCSc1nncn1/N=C/c1ccc(OC)cc1,6.75µM*,1.7%,20.6µM*,12.6µM*,2.24µM*,2.82µM*
Cc1ccccc1OCC(=O)N(Cc1nc(-c2ccccc2)no1)C(C)C,-0.8%,1.5%,-0.2%,8.5%,1.4%,-2.8%
COc1ccccc1OCC(=O)NCCSCc1ccccc1Cl,-15.4%,1.8%,1.5%,19.3%,-0.2%,2.6%
CC(NC(=O)c1ccco1)C(=O)OCC(=O)N1CCCCCC1 (configuration not stated),0.5%,nt,-0.6%,nt,-0.1%,7.1%
O=C(CSc1nncs1)Nc1ccc(N2CCCCC2)cc1,13.5µM*,nt,4.4%,nt,21.1%,17.6%
COc1ccc(/C=N\NC(=O)C2CCCC2)cc1Br,5.5%,nt,0.6%,nt,-1.5%,-3.0%
C[C@H](CO)N1C[C@H](C)[C@@H](CN(C)S(C)(=O)=O)Oc2c(NC(=O)Nc3ccccc3)cccc2C1=O,nt,nt,0.5%,nt,nt,nt
COC(=O)c1sc(NC(=O)Cc2cccs2)nc1C,?,-3.3%,20.6µM*,?,26.7%,13.3%
Cc1ccc(-c2c(CC(=O)O)c(C)nc3sc4c(c23)CCCC4)cc1,-1.3%,nt,0.5%,nt,0.0%[1.84 µM],-4.3%
CCCCn1c(=O)c2[nH]c(C34CC5CC(CC3C5)C4)nc2n(CCCO)c1=O,nt,-4.3%[39.9 µM],nt,nt,nt,nt
Cc1ccc(C(=O)Nc2ccc(N3CCOCC3)nc2)cc1,-17.0%,-4.8%,8.2%,-18.7%,19.0%,18.6%
O=Cc1cn(-c2ccccc2)nc1-c1ccccc1,12µM*,nt,0.1%,nt,-0.8%,4.1%
Cc1ccc(C)c(NC(=O)CCCCCCCCCCC2COCCO2)c1 (configuration not stated),2.4%,1.5%,-2.2%,-15.3%,0.5%,0.9%
Cc1ccccc1OC1CCN(C(=O)c2cc(COc3ccccc3)on2)CC1,-8.8%,nt,-0.9%,nt,-7.1%,2.6%
Cc1ccc2oc(C(=O)Nc3ccc(S(=O)(=O)Nc4nc(C)cc(C)n4)cc3)cc(=O)c2c1,-19.2%,nt,nt,4.3%,nt,nt
Cn1nccc1C(=O)N/N=C/c1ccccc1[N+](=O)[O-],13.5µM*,nt,?,nt,2.82µM*,2.51µM*
Clc1ccc(-c2nc3n(n2)Cc2ccccc2-3)cc1,0.536µM*,?,?,0.501µM*,1.58µM*,3.16µM*
COc1cc(Cl)c(C)cc1NS(=O)(=O)c1c(C)nc2sccn2c1=O,-14.3%,nt,nt,nt,nt,nt
Cc1ccc(C(=O)OCC(=O)N2CCCCCC2)c(O)c1,12µM*,nt,13.5%,nt,2.82µM*,?
CNC(=O)c1ccc(-c2cc3onc(-c4ccccc4)c3c(=O)n2C)cc1,nt,nt,15.9%,nt,nt,nt
SMILES,FLuc counter,Luc counter,ELG1 genotoxic,SMN2 splice up,Rab9 prom act,NPC1 promoter act
COc1ccccc1OCC(=O)N/N=C/c1c(O)ccc2ccccc12,?,nt,-4.9%,nt,-21.8%,-36.8%
CN(C)c1ccc(-c2n[nH]c(=S)n2-c2ccccc2)cc1,-8.4%,-1.9%,-1.8%,9.4%,-16.6%,-0.4%
CCCCOC(=O)n1c(=S)oc2cc(Cl)ccc21,16.9µM*,1.2%,1.1%,-11.4%,-5.7%,0.1%
COc1ccc(C(=O)/C=C/Nc2c(C)n(C)n(-c3ccccc3)c2=O)c(OC)c1,-0.7%,6.1%,1.4%,8.1%,-3.1%,-1.6%
Cc1nc2ccc(C(=O)N/N=C/c3cc([N+](=O)[O-])ccc3O)cc2[nH]1,-11.0%,-0.6%,3.3%,8.1%,1.5%,0.2%
Fc1ccc(OCc2nc(-c3cccs3)no2)cc1,10.7µM*,-1.1%,?,?,2.51µM*,3.16µM*
N#CC1=C(S)N(c2ccccc2)C(c2cccs2)NC1=O (configuration not stated),5.8%,6.1%,-2.5%,24.2%,2.2%,6.4%
Cc1oc(-c2ccc3c(c2)OCCO3)cc1C(=O)NC(Cc1ccccc1)C(=O)O (configuration not stated),15.1µM*,nt,6.1%,nt,10.0%,-1.1%
O=C(CCCOc1ccc(Cl)cc1Cl)N1CCc2ccccc2C1,-16.7%,1.8%,1.3%,-58.3%,-8.2%,-2.6%
Cc1ccc(/C=N/OC(=O)c2nn(C)cc2Cl)cc1,1.35µM*,-12.8%,8.1%,-6.0%,10.7%,-1.8%
COc1ccccc1NC(=O)c1cnc(SCC(=O)N2CCCc3ccccc32)n(C)c1=O,1.69µM*,nt,nt,nt,nt,nt
O=C(Nc1ccccc1Br)c1cc(=O)c2ccccc2o1,12µM*,nt,7.3µM*,nt,3.98µM*,2.51µM*
OCCNCCCCOc1ccc(OCc2ccccc2)cc1,10.7µM*,-5.0%,?,15.8µM*,3.55µM*,?
O=C(O)c1ccccc1-c1nc2ccccc2[nH]1,13.5µM*,-18.9%,8.4%,12.7%,?,18.2%
Cc1ccc(C)c(OCC(=O)NNC(=O)CCN2CCN(c3ccccc3)CC2)c1,0.0%,nt,0.1%,nt,-6.7%,-0.1%
Cc1cc(NC(=O)c2cc3cccc([N+](=O)[O-])c3[nH]2)ccc1F,5.36µM*,nt,?,nt,2.24µM*,2.51µM*
COc1ccc(/C=C2\Oc3cc(OCC(=O)N4CCC(C(=O)O)CC4)ccc3C2=O)c(OC)c1,6.75µM*,nt,1.3%,nt,-6.5%,0.0%
COCc1cc(C)nc2sc(C(=O)Nc3ccccc3Br)c(N)c12,8.49µM*,nt,6.6%,nt,21.2%,15.3%
COc1ccc(Cn2c(SCc3ccc(C(=O)NCc4ccccc4F)cc3)nc3cccnc32)cc1,-19.0%,nt,nt,-14.5%,nt,nt
O=C(Nc1nc2ccccc2s1)Nc1ccc(F)cc1F,0.849µM*,nt,4.11µM*,nt,1.26µM*,1µM*
CCCNC(=S)NNC(=O)c1cc(C2CC2)nc2ccccc12,21.3µM*,nt,-0.1%,nt,5.1%,-3.0%
Cc1c(CCC(=O)O)c(=O)oc2cc3oc4c(c3cc12)CCCC4,6.01µM*,nt,10.1%,nt,5.2%,2.1%
Cc1ccc(Nc2nnc(SCC(=O)Nc3ncc(S(=O)(=O)c4ccc([N+](=O)[O-])cc4)s3)s2)cc1,2.39µM*,-1.3%,?,-0.1%,17.6%,21.2%
Cc1cccc(-c2nc3c(c(SCC(=O)N4CCOCC4)n2)COC(C)(C)C3)c1,0.8%,nt,-2.0%,nt,-0.1%,-20.2%
Cc1cccc2sc(NC(=O)c3ccc(Cl)s3)nc12,?,-1.3%,7.3%,-32.6%,21.1%,1.6%
CCNc1nc2c(c(=O)[nH]c(=O)n2C)n1Cc1ccc(F)cc1,1.8%,1.0%,23.1µM*,?,-1.6%,-0.4%
O=C(NCc1ccc(Cl)cc1)c1cc2ccccc2oc1=O,?,nt,7.6%,nt,2.4%,1.1%
